The source of these data is PubChem BioAssay (NCI).

Assay [1] in a line: NCI Yeast Anticancer Drug Screen. Data for the rad50 strain (AID 155).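 Further: 0% = growth of vehicle-only cultures of the same strain.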 The note with it: S. cerevisiae rad50 strain growth inhibition; at 50.0 µM; stronger effect = higher value. The method, boiled down: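 Relative growth inhibition (compound vs vehicle) was measured in yeast with a defined repair-gene alteration.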
Assay [2] is described as follows: NCI Yeast Anticancer Drug Screen. Data for the mec2-1 strain (AID 157). The note with it: S. cerevisiae mec2-1 strain, at 50.0 µM, stronger effect = higher value. Put shortly: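 Mutant yeast (mec2-1) grown with compound; growth inhibition relative to vehicle control reported.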
The nature of assay [3]: NCI Yeast Anticancer Drug Screen. Data for the sgs1 mgt1 strain (AID 161).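 Further: 0% = growth of cultures given vehicle only.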 To be noted: S. cerevisiae sgs1 mgt1 strain, at 50.0 µM, stronger effect = higher value. Put shortly:
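Growth of a repair-deficient yeast mutant was monitored after compound treatment and expressed as inhibition relative to vehicle-treated cultures.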

Assay [4] is described as follows: NCI Yeast Anticancer Drug Screen. Data for the cln2 rad14 strain (AID 165).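 Further: 0% = growth equal to vehicle treated cultures.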 The note with it: S. cerevisiae cln2 rad14 strain, at 50.0 µM, stronger effect = higher value. The method, boiled down: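 Readout is yeast growth inhibition versus vehicle-treated controls, using a strain with cln2 and rad14 alterations exposed to compound.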
The nature of assay [5]: NCI Yeast Anticancer Drug Screen. Data for the bub3 strain (AID 167). The note with it: S. cerevisiae bub3 mutant strain, at 50.0 µM, stronger effect = higher value. Put shortly: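 Screening used yeast with an engineered genetic alteration affecting cell cycle control. Compound-exposed cultures were compared with vehicle cultures, and reduced growth was taken as inhibition.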
Assay [6] in a line: NCI Yeast Anticancer Drug Screen. Data for the mlh1 rad18 strain (AID 175). The note with it: S. cerevisiae mlh1 rad18 strain growth inhibition; at 50.0 µM; stronger effect = higher value. The method, boiled down:
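Genetically defined yeast (DNA repair-deficient) exposed to compounds; growth inhibition determined relative to vehicle.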

This is part of a sample that, as a whole, favours compounds with a hit. Of some 79,000 tested, about 15% had one in any assay. Values without a mark were called inactive. Activity calls are given as the source filed them. No stated cut-off is given here; in the data, active means growth inhibition above about 70%; inactive means the rest.

With `Cc1ccc(S(=O)(=O)Oc2c([N+](=O)[O-])cc(-c3ccccc3)cc2[N+](=O)[O-])cc1`, the growth inhibition in assay [1] is 47.8%; in assay [2] it was 37.4%; in assay [3], 63%; in assay [4], 34.5%; in assay [5] it was 0.7%; in assay [6], 31%.

Turning to `CC(=O)Nc1ccc(S(=O)(=O)N/N=C/C(=O)O)cc1`, the growth inhibition in assay [1] was -15.6%; in assay [2], -32.4%; in assay [3] it was -40%; in assay [4] it was -22.4%; in assay [5], 5.4%; in assay [6], -16.6%.

Take `O=C(N/N=C/c1ccc(Br)cc1)N/N=C/c1ccc(Br)cc1`: the growth inhibition was -13.5% in assay [1]; -15.7% in assay [2]; -6.45% in assay [3]; 11.4% in assay [4]; -5.05% in assay [5]; -12.8% in assay [6].

On to `Nc1nc(N)c2nc3c(nc2n1)CCCCCC3`, for which the growth inhibition in assay [1] is 4.25%; in assay [2], -4%; in assay [3], 4.25%; in assay [4], -19.4%; in assay [5], -3.2%; in assay [6] it was 2.55%.

As to `CCOC(=O)c1cc(-c2ccccc2)nc2nc(N)ccc12`, the growth inhibition in assay [1] is 15.2%; in assay [2] it was -3.15%; in assay [3] it was 5.65%; in assay [4], 9.05%; in assay [5] it was 13.2%; in assay [6], 15.2%.

Regarding `COc1ccc(/C=C2\CN(C)Cc3c2nc(N)nc3-c2ccc(OC)cc2)cc1`, the growth inhibition is 2.05% in assay [1]; -13.1% in assay [2]; 5.2% in assay [3]; 38.1% in assay [4]; -5.5% in assay [5]; 5.75% in assay [6].

With `COc1ccc(OC)c(N=Cc2cccs2)c1`, the growth inhibition in assay [1] is 14.6%; in assay [2] it was 5.95%; in assay [3], 20.9%; in assay [4], 15.1%; in assay [5] it was 16.2%; in assay [6] it was 22.1%.

For `N#Cc1[nH]c(=S)[nH]c1N`, the growth inhibition in assay [1] is 4.1%; in assay [2], -7.85%; in assay [3], 2.6%; in assay [4], 6.05%; in assay [5], 11.8%; in assay [6], -40.8%.

With `CC1(C2=CCCCC2)CCC(=O)NC1=O` (stereo unspecified), the growth inhibition was -6.35% in assay [1]; 10.6% in assay [2]; 0.2% in assay [3]; 35.2% in assay [4]; 14.1% in assay [5]; 28.8% in assay [6].

On to `CCCCN(CCCC)C1(c2ccccc2)OC(c2ccccc2)=CC1=O` (stereo unspecified), for which the growth inhibition was 1.45% in assay [1]; 5.75% in assay [2]; -0.55% in assay [3]; -10.5% in assay [4]; 2.8% in assay [5]; 20.6% in assay [6].

Turning to `O=C1OC(=O)C2CCCCC12` (stereo unspecified), the growth inhibition in assay [1] is 29.9%; in assay [2], -11.9%; in assay [3], -11.4%; in assay [4], -48.3%; in assay [5], 8.95%; in assay [6] it was 18.9%.

As for `O=C1C(C2CCCCC2)=C2OCC3COC2(O3)c2ccccc21` (stereo unspecified), the growth inhibition is -8.75% in assay [1]; -16.6% in assay [2]; -20.1% in assay [3]; -10.1% in assay [4]; -14.6% in assay [5]; -30.7% in assay [6].

As to `CC1=C(C)OCC1`, the growth inhibition in assay [1] is 8.9%; in assay [2], 4%; in assay [3], 9.25%; in assay [4], 7.85%; in assay [5], 4.2%; in assay [6] it was 5.5%.

Consider `COc1cccc(/C=C\c2ccc(O)cc2)c1`, for which the growth inhibition in assay [1] is 87% (active); in assay [2], 91% (active); in assay [3], 92% (active); in assay [4] it was 92% (active); in assay [5] it was 91.2% (active); in assay [6] it was 91.5% (active).

`O=c1ccnc2c1ccc1[nH]cccc12`: the growth inhibition in assay [1] was 1.35%; in assay [2], 6.25%; in assay [3], -13.9%; in assay [4], 1%; in assay [5], 8.6%; in assay [6] it was 13.3%.

In the case of `Cc1cc(C)n(/N=C/c2ccco2)c(=O)c1C#N`, the growth inhibition in assay [1] was -20.3%; in assay [2], -33.1%; in assay [3], -26.1%; in assay [4] it was 11.4%; in assay [5] it was -17.5%; in assay [6], -10.7%.

Turning to `O=C(NN1C(=O)C(Cl)C1c1cccc([N+](=O)[O-])c1)c1ccccc1O` (stereo unspecified), the growth inhibition is -17.4% in assay [1]; -26.1% in assay [2]; -37.5% in assay [3]; 1.1% in assay [4]; -27.1% in assay [5]; -25.1% in assay [6].

As to `COc1ccc(OC)c(C(=O)C2=C(c3cc(OC)ccc3OC)CCC2)c1`, the growth inhibition in assay [1] was 7.3%; in assay [2], 38.4%; in assay [3] it was 33.2%; in assay [4] it was 2.1%; in assay [5], 44.4%; in assay [6], 28.4%.

As for `CC(O)C(=O)N1CCOCC1` (stereo unspecified), the growth inhibition in assay [1] was 3.5%; in assay [2], -3.65%; in assay [3], -0.7%; in assay [4], -24.9%; in assay [5], 4.25%; in assay [6], -23.3%.

As to `O=C(N=C1SCCS1)Nc1cccc(Cl)c1`, the growth inhibition in assay [1] is 87% (active); in assay [2], 5.7%; in assay [3], 44%; in assay [4], 11.3%; in assay [5], 11.4%; in assay [6], 37.2%.

On to `COc1cc(C(=O)O)c(I)c(OC)c1OC`, for which the growth inhibition is -10.9% in assay [1]; -5.85% in assay [2]; -6.25% in assay [3]; -4.85% in assay [4]; 3.6% in assay [5]; -9.65% in assay [6].
